Assay outcomes (PubChem BioAssay)
Rows were chosen to be rich in hits. Some 8.3% of all compounds tested hit in one or more screens of this group.
Chronic BCR inh: qHTS Assay to Find Inhibitors of Chronic Active B-Cell Receptor Signaling | 0.05% of 340,000 active | AID 493014, 2011 | Potency, µM (highest dose often 46.1 µM), hits mostly inhibitors | ABC-DLBCL IkBa-CBG/CBR reporter, luminescence ratio, 4 h; active = well fitted inhibition curve with a large enough effect in the signal ratio, with a control signal flat, not every such curve was filed as active; inconclusive = small, poorly fitted or top-dose-only effect, or effect the other way, or a change in a side signal; the % refers to the signal ratio
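TMD8 human ABC-DLBCL cells with doxycycline-inducible IκBα–green luciferase fusion and unfused red luciferase, in 0.5% FBS medium; compounds up to 46 uM, 4 h at 37C. Green/red luminescence ratio, filter-overlap corrected, fitted to concentration-response curves.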
MCF10A rerep: A quantitative high throughput screen for small molecules that induce DNA re-replication in MCF 10a normal breast cells | MCF 10A DNA re-replication, Hoechst nuclear intensity, 48 h | Potency, µM (top dose mostly 46.1 µM), usual class: activators | 2.9% of 350,000 active | AID 624296, 2012; note: nearly all actives have a fitted effect of over 50% in size
Giardia killer: Small Molecules that selectively kill Giardia lamblia: qHTS | 0.15% of 340,000 active | Giardia lamblia trophozoite viability | activity change, % at 7.66 µM, hits read low | AID 540267, 2011; in the data active = activity change below about -80%; inconclusive = between about -30% and that limit;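 note: parasites exposed to compound for two days anaerobically before the ATP read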
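Giardia lamblia trophozoites (100 cells/well) were incubated with compounds for 48 h at 37 deg C under anaerobic conditions. Viability was read as ATP content by one-step luminescence after 15-30 min at room temperature.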
Gal4-VP16 FLuc: VP16 counterscreen qHTS for inhibitors of ROR gamma transcriptional activity; Drosophila S2 Gal4-VP16 UAS-luciferase, luminescence, 20 h; Potency, µM (titrated, usually from 53.6 µM), actives largely listed as inhibitors; 3.5% of 310,000 active; AID 2546, 2010;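 note: Gal4-VP16 expression switched on by copper sulfate through the metallothionein promoter; nearly all actives have a fitted effect of over 50% in size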
RORg inh: qHTS for inhibitors of ROR gamma transcriptional activity | Drosophila S2 Gal4-RORgamma UAS-luciferase reporter, 20 h | 5.4% of 310,000 active | Nuclear receptor ROR-gamma (Mus musculus), P51450 | Potency, µM (doses to about 53.6 µM), actives largely listed as inhibitors; note: nearly all actives have a fitted effect of over 60% in size
Target sequence (P51450 whole entry, looked up, the tested form may be a part): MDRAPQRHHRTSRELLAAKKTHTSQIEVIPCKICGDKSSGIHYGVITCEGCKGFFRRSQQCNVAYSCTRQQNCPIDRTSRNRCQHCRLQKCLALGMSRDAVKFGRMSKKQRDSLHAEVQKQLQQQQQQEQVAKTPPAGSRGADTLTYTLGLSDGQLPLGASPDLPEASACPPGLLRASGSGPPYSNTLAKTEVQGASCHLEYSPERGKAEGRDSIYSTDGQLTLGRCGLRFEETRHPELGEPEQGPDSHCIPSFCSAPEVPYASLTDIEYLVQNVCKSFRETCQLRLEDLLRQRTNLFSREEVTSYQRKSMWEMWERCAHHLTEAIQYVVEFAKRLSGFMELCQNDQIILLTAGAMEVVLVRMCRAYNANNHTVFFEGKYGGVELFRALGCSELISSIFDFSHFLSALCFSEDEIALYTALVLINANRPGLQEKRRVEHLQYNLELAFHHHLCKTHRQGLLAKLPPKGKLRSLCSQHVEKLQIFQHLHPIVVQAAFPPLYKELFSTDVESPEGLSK
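A Gal4/UAS one-hybrid system in insect cells: metallothionein-promoter Gal4–ROR gamma fusion plus Photinus luciferase reporter. Copper sulfate 700 uM final, 20 hr ambient incubation, luminescent detection after 10 min with reagent.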
SW480 rereplic: A quantitative high throughput screen for small molecules that induce DNA re-replication in SW480 colon adenocarcinoma cells; SW480 DNA re-replication, Hoechst DNA content imaging, 48 h; Potency, µM (series often up to 46.1 µM), usual class: activators; 1.8% of 340,000 active; note: nearly all actives have a fitted effect of over 55% in size
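First, 250 cells per well were seeded. Next, compound or vehicle (23 nL) was pinned in, plates sat 48 hr at 37 C. Finally Hoechst was added for 40 min before fluorescence scanning.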
A number is an active result; 0 = inactive; ? = inconclusive; - = not tested or not shown; [ ] = dose if it differs, or a comment. Unless noted, calls come from the whole dose curve; as a rule, active = well fitted curve in the direction sought with a large enough effect; inconclusive = small, poorly fitted or top-dose-only effect, or another doubt; inactive = no such curve, though single readings can be large; an effect the other way counts as inactive or inconclusive.

SMILES	Chronic BCR inh	MCF10A rerep	Giardia killer	Gal4-VP16 FLuc	RORg inh	SW480 rereplic
S=C(Nc1ccc(Cl)c(Cl)c1)NC1CCN(Cc2ccccc2)CC1	?	?	0	35.5µM	?	?
CCc1cc2c(COC(=O)c3cc(S(=O)(=O)N4CCOCC4)ccc3F)cc(=O)oc2cc1O	0	?	0	-	-	0
CCCCCn1c(=N)c(S(=O)(=O)c2ccc(Br)cc2)cc2c(=O)n3cccc(C)c3nc21	?	?	0	0	0	?
COCc1nnc(NC(=O)c2ccc(S(=O)(=O)N(C)Cc3ccccc3)cc2)o1	0	0	0	2.2µM	0.79µM	?
Cc1ccc(-n2nc(C(=O)c3ccccc3)n3c(=O)c(Cc4ccccc4)nnc23)cc1	-	0	0	-	-	0
CC(C)Cn1c(C(C)C)nc([N+](=O)[O-])c1Sc1ccc(Cl)cn1	?	?	0	0	0	0
O=C(N/N=C/c1ccco1)c1cc(-c2ccc3ccccc3c2)n[nH]1	?	7.9µM	0	?	?	23µM
O=C(CCC(=O)Nc1ccccc1Cl)NNC(=O)COc1ccc([N+](=O)[O-])cc1	0	0	0	-	-	0
COc1ccc(CC(=O)Nc2cc3oc4ccccc4c3cc2OC)cc1	0	0	0	0	0	0
Cn1c2ccccc2c(=O)c2ccc(C#Cc3ccccn3)cc21	0	?	0	16µM	11µM	0
COc1cc(/C=N/NC(=O)c2ccc(O)cc2)ccc1Oc1ccc([N+](=O)[O-])cn1	?	0	0	0	?	0
CCN(CC(=O)Nc1ccccc1SC)Cc1nc2ccccc2c(=O)[nH]1	?	0	0	0.79µM	0.22µM	?
Cc1cc(NC(=O)c2ccc(S(=O)(=O)N3CCc4ccccc43)cc2)no1	?	0	0	?	11µM	0
Cc1cccc(CN2CCC(C(=O)Nc3cccc(-c4cccc(F)c4)c3)CC2)n1	0	?	0	?	7.1µM	?
Cc1[nH]n(-c2ccccc2)c(=O)c1/C=N/n1c(C)nc2ccccc2c1=O	?	0	0	?	5.62µM	?
O=C(COC(=O)c1ccccc1C(=O)c1ccc(Cl)c([N+](=O)[O-])c1)NC1CC1	?	3.3µM	0	0	?	?
c1ccc(-n2cnc3cc(NCc4ccccn4)ccc32)cc1	?	5.8µM	0	0	?	20.6µM
c1ccc2c(c1)nc(N1CCOCC1)c1c3ccccc3[nH]c21	?	3.7µM	0	0	?	?
COc1ccc(NC(=O)NCCCCc2ccccc2)cc1	0	0	0	0	0	0
CSCCC(NS(=O)(=O)c1ccc(C)cc1)C(=O)N1CCN(C(C)=O)CC1 (centres undefined)	0	0	0	-	-	0
CC1(C)CC2CC(C)(CN2C(=S)Nc2ccccc2F)C1 (centres undefined)	0	0	0	0	4µM	0
CC(=O)N1CCC2(CCCN(c3ccncc3)C2)CC1	-	-	-	0	0	-
Cc1ccc2nc3c(cc(C(=O)NC4CCS(=O)(=O)C4)n3Cc3ccccc3)c(=O)n2c1 (centres undefined)	0	23µM	0	0	0	23µM
COc1cc2nc(N3CCN(c4cc(C)ccc4C)CC3)nc(N)c2cc1OC	?	6.5µM	?	16µM	16µM	?
O=C(CCl)Nc1ccc(-c2ccccc2)cc1	?	16.4µM	0	?	25.1µM	?
CC(=O)Nc1ccc(NS(=O)(=O)c2ccc(C)cc2)c([N+](=O)[O-])c1	0	0	-99	0	0	0
O=C(CCCN1C(=O)/C(=C\c2cccs2)SC1=S)Nc1ccc(C(=O)O)cc1	?	0	0	0	0	0
CC(C)C(=O)Nc1ccc(NC(=S)NC(=O)c2ccccc2F)cc1	0	?	0	0	0	0
COc1ccc(-c2cc(-c3ccc(O)cc3)nc(N)c2C#N)cc1	?	?	0	0	0	0
